Screens as filed in PubChem BioAssay.
A selection: hits, their analogues and other compounds. The true share with any hit is near 7.3%.
FMDV antiviral: foot and mouth disease virus antiviral activity | Potency, µM (doses to about 57.9 µM), for the others: at the top dose activity change, negative = inhibition, usual class: inhibitors | hit rate 1.2% among 410,000 | FMDV antiviral cell-based qHTS; calls by dose curve; tested in HEK293T cells; also: read-out not given here; potency is read from the fitted curve at half-maximal effect; nearly all actives have a fitted effect of over 45% in size
Vaccinia mCherry: inhibitors of vaccinia virus infection (mCherry reporter signal). Vaccinia virus mCherry reporter infection, fluorescence. Potency, µM (doses to about 36.5 µM), inactives show top-dose activity change, negative = inhibition, actives largely listed as inhibitors. hit rate 0.63% among 310,000; calls by dose curve; tested in A549 cells; also: potency is read from the fitted curve at half-maximal effect; nearly all actives have a fitted effect of over 35% in size
Vaccinia Venus: inhibitors of vaccinia virus (Venus reporter) | Vaccinia virus Venus reporter expression, fluorescence | Potency, µM (series often up to 36.5 µM), for inactives: at the top dose activity change, negative = inhibition, actives largely listed as inhibitors | hit rate 0.46% among 330,000; calls by dose curve; tested in A549 cells; also: potency is read from the fitted curve at half-maximal effect; nearly all actives have a fitted effect of over 30% in size
HCV inhibitor: HCV inhibition; Huh7.5.1 HCVcc-Cre infection, luciferase reporter, 44 h; Potency, µM (titrated, usually from 41.8 µM), for inactives: at the top dose activity change, negative = inhibition, most hits filed as inhibitors; hit rate 3.4% among 340,000; active = well fitted inhibition curve with a large enough effect; inconclusive = small, poorly fitted or top-dose-only effect, or another doubt; inactive = no such curve, though single readings can be large or run the other way; also: potency is read from the fitted curve at half-maximal effect
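After 44 h co-culture of compound, cells and HCVcc-Cre (~0.5 moi), substrate is added for 15 min at room temperature and luciferase measured over 15 sec. Cells were seeded at 1,000/well and pre-cultured 4 h.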
HCMV inh: blocks human cytomegalovirus replication; activity change, negative = inhibition, % at 57.5 µM; hit rate 4.5% among 410,000; HFF cells, HCMV-luciferase reporter, 72 h; stronger effect = lower value; in the data active = activity change below about -60%; inconclusive = no clear call, values can overlap the other calls; inactive = above about -39%
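Inhibition of viral replication was scored as loss of reporter luminescence in HFFs infected with HCMV-luciferase (MOI 1 PFU/cell) for 72 h; compounds tested at 2 doses, normalized to buffer and Salinomycin controls.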
* marks the source's active call; other numbers are inactive results; i = inactive; ? = inconclusive; . = not tested or not shown; + = active, no number; [ ] = remark or other dose. % is scaled to controls: 0 for no effect and ±100 for the full control effect.

SMILES | FMDV antiviral | Vaccinia mCherry | Vaccinia Venus | HCV inhibitor | HCMV inh
CCOC(=O)c1c(C)[nH]c(C)c1S(=O)(=O)NCCN1CCN(c2cc(Cl)ccc2C)CC1 | 7% | . | . | -19% | -72*
COc1cccc(/C=C/c2nccc3ccccc23)c1OC | . | -20% | -17% | . | .
CCc1ccccc1NC(=O)CSc1nc2ncccc2o1 | -6% | -10% | -20% | . | 11
CCc1nn2c(=O)cc(COC(=O)c3ccccc3NC(=O)c3ccc(C(C)(C)C)cc3)nc2s1 | 18% | -13% | -5% | . | ?
O=C(COC(=O)/C=C/c1ccccc1)NC1CCCC1 | 28% | . | . | -7% | -4
CCOC(=O)c1sc2nc(CC(=O)OC)nc(NCCN(CC)CC)c2c1C | -11% | -19% | -26% | 11µM* | -31
O=C(NC1CCCCC1)N1CC(=O)N2[C@H](CO)[C@@H](c3ccc(Br)cc3)[C@@H]2C1 | . | . | . | . | -18
COc1ccc(CN2CCNCC2)c(OC)c1OC | 0% | -19% | -15% | ? | ?
Cc1cccc(NC(=O)[C@H](Cc2c[nH]c3ccccc23)NC(=O)[C@@H]2Cc3ccccc3CN2)c1 | -4% | 11µM* | 33% | 4µM* | .
O=c1c2cc(NC(=S)NCCCN3CCC(Cc4ccccc4)CC3)ccc2nc2n1CCCCC2 | -21% | -21% | ? | ? | -96*
CC1CCCCN1C(=S)Nc1ccc2nc3n(c(=O)c2c1)CCCCC3 (configuration not stated) | 23% | -14% | 0% | ? | -104*
Clc1ccc(-c2n[nH]c3c2CCCC3)cc1 | 42% | i | 1% | 10µM* | -72*
CCOc1ccccc1N(C)C(=O)Cn1cnc2onc(-c3ccc(F)cc3)c2c1=O | 0% | -22% | -9% | . | 17
CN(C)C(=O)c1ccc(-c2cc(NCc3cccnc3)ncn2)cc1 | -8% | . | . | . | .
CC(=O)Oc1ccc2ccc3ccc(C(C)=O)cc3c2c1 | 6% | ? | -9% | 13µM* | 3
Cc1nc(NCc2cccnc2)c2c3c(sc2n1)CCCC3 | -15% | -12% | -9% | 7.1µM* | 12
CN(CCCN(Cc1ccc(Cl)cc1)c1ccc(Br)cn1)C(=S)NCCCc1cnc[nH]1 | . | 4% | -19% | . | .
CN1/C(=C/C(=O)c2nc(S(C)(=O)=O)ncc2Cl)C(C)(C)c2ccccc21 | 10µM* | 28µM* | ? | ? | .
Cc1oc2c(c1C(=O)Nc1ccccc1Br)C1=NCCN1C=N2 | 44% | -19% | -16% | . | 13
Cc1ccc(NC(=O)c2ccc(NC(=O)N3CCSc4nc(C)cc(C)c43)cc2)c(Cl)c1 | 12% | -10% | -4% | . | 0
Cc1nn(Cc2ccc(F)cc2)c(C)c1NC(=O)c1cc(-c2ccc3c(c2)OCO3)on1 | -16% | . | . | ? | -25
O=C1NC(=O)C2(CCCc3ccc(N(CCO)CCO)cc32)N1 (configuration not stated) | . | . | . | . | 3
CN(C)C1CCN(Cc2cc(COCc3ccccc3)c3cccnc3c2O)C1 (configuration not stated) | -21% | . | . | . | .
COc1ccc(OC)c(-c2cc(C(=O)Nc3c(C)nn(Cc4ccc(C)cc4)c3C)no2)c1 | ? | -31% | -30% | . | -15
CCc1cc(SC#N)cc(C)c1NC(=O)CCl | -21% | ? | ? | ? | -96*
SMILES | FMDV antiviral | Vaccinia mCherry | Vaccinia Venus | HCV inhibitor | HCMV inh
COc1ccc(OC)c(-c2cc(C(=O)Nc3c(C)nn(Cc4ccccc4Cl)c3C)no2)c1 | -9% | -13% | -27% | 16µM* | -34
CCOc1ccc(-c2cc(C(=O)NCCc3ccc(OC)c(OC)c3)c3c(-c4ccc(F)cc4)[nH]nc3n2)cc1 | -14% | ? | ? | . | -92*
O=C(CCl)N=c1sccn1Cc1ccc(Cl)cc1Cl | ? | i | -14% | 0.56µM* | -99*
CC(=O)Nc1nonc1-c1nnc(SCC(=O)Nc2cc(C)ccc2C)n1-c1ccccc1 | ? | -2% | -1% | . | -10
COc1ccc(-c2cc(=O)oc3c(O)c(O)ccc23)cc1 | 0% | 11µM* | ? | -9% | 78
COc1cccc(/C=N/Nc2ncnc3scc(-c4ccccc4)c23)c1O | -2% | 2µM* | ? | ? | -100*
O=[N+]([O-])c1ccc(-[n+]2ccc3ccccc3c2)c([N+](=O)[O-])c1 | 28µM* | 10µM* | ? | ? | 13
O=C(N[C@H](Cc1ccccc1)C(O)c1nc2ccccc2[nH]1)c1cccc2ccccc12 (some centres not stated) | . | . | . | . | -12
O=c1oc2ccc(F)cc2cc1-c1nc(-c2cccs2)no1 | 46% | -8% | -1% | . | -19
CC1(C)CC(=O)C2=C(C1)OC1=C(C(=O)CC(C)(C)C1)C2c1ccc(O)c([N+](=O)[O-])c1 | 3% | . | . | 9% | 32
COc1ccccc1-c1cc(C(=O)NCc2ccccc2)c2c(-c3ccc(C)cc3)[nH]nc2n1 | -19% | -13% | -10% | . | -14
COc1ccc(C(=O)Oc2ccc3c(-c4ccc(OC)cc4)cc(=O)oc3c2)cc1 | -20% | . | . | . | .
CN1/C(=C\C(=O)c2ccco2)C(C)(C)c2ccccc21 | ? | -17% | 22% | 11µM* | -71*
O=c1cc(-c2ccncc2)oc2c1ccc1ccccc12 | -27% | -12% | 4% | ? | -79*
O=S(=O)(NCc1ccccc1)c1ccc(Cl)cc1 | 80% | . | . | 0% | -29
O=C(CCl)N=c1sccn1Cc1ccccc1Cl | ? | i | -17% | 0.56µM* | -91*
O=C(C[n+]1ccc(Cl)c2ccc(Cl)cc21)c1ccc(F)cc1 | . | -15% | -6% | . | .
Cc1cc(OC(=O)c2ccco2)c2c3c(c(=O)oc2c1)CCCC3 | ? | i | 12% | ? | -67*
O=C1NC(=O)C2(CCCc3ccc(N(CCCl)CCCl)cc32)N1 (configuration not stated) | -23% | -28% | -15% | ? | -81*
CCc1cc(Cl)c(OC)c(C(=O)NC[C@@H]2CCCN2CC)c1O | -22% | -4% | -19% | 5µM* | -29
CC(C)CC[n+]1ccccc1/C=C/c1ccc(N(C)C)cc1 | ? | i | i | 5µM* | -102*
CC(C)(C)c1cc(C(=O)CCN2CCOCC2)cc(C(C)(C)C)c1O | -15% | 11µM* | ? | -23% | -77*
Cc1ccc(C(C)C)c(OCC(=O)NCC2(N(C)C)CCCCC2)c1 | -17% | 2% | -2% | . | -4
Cc1nc2sc(C(c3ccc(Cl)cc3)N3CCOCC3)c(O)n2n1 (configuration not stated) | -2% | -17% | -13% | 14% | -101*
COC(=O)c1cc(CNC(=O)c2ccc3ccccc3n2)cc(NC(=O)c2cccc(OC)c2)c1 | -1% | -8% | 7% | . | .
COc1ccc(/C=N/Nc2ncnc(Cl)c2N)cc1OC | -12% | i | -7% | 26% | ?
COc1ccccc1/C=N/Nc1nncc2ccccc12 | 33% | -18% | -13% | 8% | 35
COc1ccc(CN2CCN(c3ccc(F)cc3)CC2)c(OC)c1OC | -11% | -13% | -14% | ? | 8
CCc1ccc(NC(=O)[C@H](Cc2c[nH]c3ccccc23)NC(=O)[C@@H]2Cc3ccccc3CN2)cc1 | 8% | 5µM* | 12% | 3.5µM* | .
